One compound from ChEMBL document CHEMBL1961873, “Compounds: GSK PKIS; Assays: Nanosyn kinase panel” (2012) can be followed below.

Each structure is given as a SMILES string.

By inhibition is commonly meant the change of the read-out against control, counted positive when it falls.

Assay [1] deals with Sphingosine kinase 1 (Homo sapiens) (UniProt Q9NYA1). Particulars: at 1 µM.
The target in assay [2] is T1, Sphingosine kinase 2 (Homo sapiens) (UniProt Q9NRA0).
T1 sequence (whole entry): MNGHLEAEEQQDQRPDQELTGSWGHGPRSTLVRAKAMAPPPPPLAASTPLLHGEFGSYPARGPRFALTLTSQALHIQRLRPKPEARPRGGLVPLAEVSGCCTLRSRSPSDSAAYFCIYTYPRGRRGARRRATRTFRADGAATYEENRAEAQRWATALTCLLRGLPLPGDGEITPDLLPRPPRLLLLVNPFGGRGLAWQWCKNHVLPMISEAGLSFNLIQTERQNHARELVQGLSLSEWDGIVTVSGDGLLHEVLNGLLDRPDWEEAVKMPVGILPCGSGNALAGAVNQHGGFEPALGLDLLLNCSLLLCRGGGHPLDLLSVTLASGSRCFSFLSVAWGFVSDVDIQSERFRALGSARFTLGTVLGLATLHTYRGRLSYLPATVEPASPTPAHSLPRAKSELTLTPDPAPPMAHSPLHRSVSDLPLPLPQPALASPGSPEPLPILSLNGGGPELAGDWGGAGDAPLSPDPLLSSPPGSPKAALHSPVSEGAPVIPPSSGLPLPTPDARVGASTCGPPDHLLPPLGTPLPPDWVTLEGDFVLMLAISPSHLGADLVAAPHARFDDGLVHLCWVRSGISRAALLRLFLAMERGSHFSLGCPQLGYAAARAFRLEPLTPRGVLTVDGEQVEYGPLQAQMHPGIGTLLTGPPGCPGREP
The conditions noted are these: at 0.1 µM.

Assay [3] deals with T1, Sphingosine kinase 2 (Homo sapiens). Particulars: at 1 µM.
The target of assay [4] is Casein kinase II subunit alpha (Homo sapiens) (UniProt P68400). Particulars: at 0.1 µM.
Casein kinase II subunit alpha (Homo sapiens), sequence (P68400 whole entry, looked up): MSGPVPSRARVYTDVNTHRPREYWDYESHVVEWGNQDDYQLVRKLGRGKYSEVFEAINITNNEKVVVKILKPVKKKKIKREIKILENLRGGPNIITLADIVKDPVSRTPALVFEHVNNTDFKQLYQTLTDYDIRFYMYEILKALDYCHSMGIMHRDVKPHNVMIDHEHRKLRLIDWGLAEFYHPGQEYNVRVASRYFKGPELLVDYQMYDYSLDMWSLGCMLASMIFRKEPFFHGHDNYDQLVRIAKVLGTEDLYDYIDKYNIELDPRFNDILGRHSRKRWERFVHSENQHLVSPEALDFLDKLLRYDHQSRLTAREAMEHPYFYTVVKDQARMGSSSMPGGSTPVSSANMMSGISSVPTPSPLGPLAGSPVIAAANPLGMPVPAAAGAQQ
For assay [5] the target is unchanged. Particulars: at 1 µM.
The target in assay [6] is T2, Inhibitor of nuclear factor kappa-B kinase subunit alpha (Homo sapiens) (UniProt O15111).
T2 sequence (whole entry): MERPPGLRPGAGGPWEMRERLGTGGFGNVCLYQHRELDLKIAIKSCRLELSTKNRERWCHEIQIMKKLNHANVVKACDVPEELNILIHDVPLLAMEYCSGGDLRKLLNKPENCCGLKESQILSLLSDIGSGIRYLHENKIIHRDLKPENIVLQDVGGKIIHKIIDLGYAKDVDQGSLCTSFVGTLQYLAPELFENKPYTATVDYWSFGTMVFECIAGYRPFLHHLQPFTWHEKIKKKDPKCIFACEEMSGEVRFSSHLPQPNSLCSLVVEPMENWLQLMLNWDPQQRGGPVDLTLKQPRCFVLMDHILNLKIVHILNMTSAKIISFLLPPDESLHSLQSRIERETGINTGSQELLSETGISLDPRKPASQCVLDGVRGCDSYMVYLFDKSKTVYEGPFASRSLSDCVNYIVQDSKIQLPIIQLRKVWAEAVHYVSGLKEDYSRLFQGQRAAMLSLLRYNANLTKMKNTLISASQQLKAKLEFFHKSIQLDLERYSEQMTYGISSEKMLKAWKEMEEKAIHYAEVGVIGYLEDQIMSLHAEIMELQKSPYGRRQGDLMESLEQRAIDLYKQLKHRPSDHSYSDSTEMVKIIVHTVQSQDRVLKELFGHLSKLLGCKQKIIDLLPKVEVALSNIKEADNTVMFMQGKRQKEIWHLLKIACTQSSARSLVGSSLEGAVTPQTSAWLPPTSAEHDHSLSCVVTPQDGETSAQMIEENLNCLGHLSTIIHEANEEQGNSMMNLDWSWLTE
Particulars: at 0.1 µM.

Assay [7] addresses T2, Inhibitor of nuclear factor kappa-B kinase subunit alpha (Homo sapiens). The conditions noted are these: at 1 µM.
The target in assay [8] is T3, Inhibitor of nuclear factor kappa-B kinase subunit beta (Homo sapiens) (UniProt O14920).
T3 sequence (whole entry): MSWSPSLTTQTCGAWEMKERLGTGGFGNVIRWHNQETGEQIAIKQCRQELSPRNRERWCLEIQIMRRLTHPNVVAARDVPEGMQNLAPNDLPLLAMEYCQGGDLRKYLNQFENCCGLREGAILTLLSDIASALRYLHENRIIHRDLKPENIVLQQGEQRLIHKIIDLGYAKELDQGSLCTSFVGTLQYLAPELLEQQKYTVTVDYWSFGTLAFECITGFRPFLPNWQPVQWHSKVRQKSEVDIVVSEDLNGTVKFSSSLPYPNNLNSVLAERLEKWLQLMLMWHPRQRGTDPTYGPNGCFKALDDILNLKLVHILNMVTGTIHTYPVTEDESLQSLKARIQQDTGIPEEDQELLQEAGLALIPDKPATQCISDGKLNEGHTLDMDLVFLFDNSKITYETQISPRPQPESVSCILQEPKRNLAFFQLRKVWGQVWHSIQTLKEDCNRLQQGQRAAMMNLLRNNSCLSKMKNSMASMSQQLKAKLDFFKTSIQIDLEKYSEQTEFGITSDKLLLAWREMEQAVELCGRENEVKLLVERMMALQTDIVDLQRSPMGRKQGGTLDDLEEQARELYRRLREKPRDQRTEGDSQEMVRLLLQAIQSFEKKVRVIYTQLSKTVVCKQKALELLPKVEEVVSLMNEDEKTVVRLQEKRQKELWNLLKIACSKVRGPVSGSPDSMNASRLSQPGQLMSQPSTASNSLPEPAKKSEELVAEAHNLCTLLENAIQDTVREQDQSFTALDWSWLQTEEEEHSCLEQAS
Particulars: at 0.1 µM.

Assay [9] addresses T3, Inhibitor of nuclear factor kappa-B kinase subunit beta (Homo sapiens). Particulars: at 1 µM.
Assay [10] deals with T4, Inhibitor of nuclear factor kappa-B kinase subunit epsilon (Homo sapiens) (UniProt Q14164).
T4 sequence (whole entry): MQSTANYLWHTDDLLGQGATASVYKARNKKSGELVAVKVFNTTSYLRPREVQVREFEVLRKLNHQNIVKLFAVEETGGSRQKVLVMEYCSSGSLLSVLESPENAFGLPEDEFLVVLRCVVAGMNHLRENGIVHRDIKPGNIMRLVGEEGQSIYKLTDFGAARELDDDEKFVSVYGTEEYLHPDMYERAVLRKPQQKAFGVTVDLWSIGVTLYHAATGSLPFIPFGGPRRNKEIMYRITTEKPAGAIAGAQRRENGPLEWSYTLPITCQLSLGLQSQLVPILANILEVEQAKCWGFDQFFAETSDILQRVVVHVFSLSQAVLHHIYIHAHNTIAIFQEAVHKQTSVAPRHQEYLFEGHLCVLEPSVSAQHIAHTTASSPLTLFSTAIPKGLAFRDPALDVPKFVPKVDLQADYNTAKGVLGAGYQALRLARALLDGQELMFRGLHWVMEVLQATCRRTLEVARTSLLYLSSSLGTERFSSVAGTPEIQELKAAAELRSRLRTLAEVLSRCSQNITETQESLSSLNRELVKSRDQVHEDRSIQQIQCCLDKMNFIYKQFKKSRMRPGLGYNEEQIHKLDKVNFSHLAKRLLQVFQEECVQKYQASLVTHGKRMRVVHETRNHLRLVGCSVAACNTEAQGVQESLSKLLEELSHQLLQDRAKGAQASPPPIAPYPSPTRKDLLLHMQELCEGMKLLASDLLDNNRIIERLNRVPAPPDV
The conditions noted are these: at 0.1 µM.

Assay [11] deals with T4, Inhibitor of nuclear factor kappa-B kinase subunit epsilon (Homo sapiens). Particulars: at 1 µM.
Assay [12] deals with T5, Serine/threonine-protein kinase Nek1 (Homo sapiens) (UniProt Q96PY6).
T5 sequence (whole entry): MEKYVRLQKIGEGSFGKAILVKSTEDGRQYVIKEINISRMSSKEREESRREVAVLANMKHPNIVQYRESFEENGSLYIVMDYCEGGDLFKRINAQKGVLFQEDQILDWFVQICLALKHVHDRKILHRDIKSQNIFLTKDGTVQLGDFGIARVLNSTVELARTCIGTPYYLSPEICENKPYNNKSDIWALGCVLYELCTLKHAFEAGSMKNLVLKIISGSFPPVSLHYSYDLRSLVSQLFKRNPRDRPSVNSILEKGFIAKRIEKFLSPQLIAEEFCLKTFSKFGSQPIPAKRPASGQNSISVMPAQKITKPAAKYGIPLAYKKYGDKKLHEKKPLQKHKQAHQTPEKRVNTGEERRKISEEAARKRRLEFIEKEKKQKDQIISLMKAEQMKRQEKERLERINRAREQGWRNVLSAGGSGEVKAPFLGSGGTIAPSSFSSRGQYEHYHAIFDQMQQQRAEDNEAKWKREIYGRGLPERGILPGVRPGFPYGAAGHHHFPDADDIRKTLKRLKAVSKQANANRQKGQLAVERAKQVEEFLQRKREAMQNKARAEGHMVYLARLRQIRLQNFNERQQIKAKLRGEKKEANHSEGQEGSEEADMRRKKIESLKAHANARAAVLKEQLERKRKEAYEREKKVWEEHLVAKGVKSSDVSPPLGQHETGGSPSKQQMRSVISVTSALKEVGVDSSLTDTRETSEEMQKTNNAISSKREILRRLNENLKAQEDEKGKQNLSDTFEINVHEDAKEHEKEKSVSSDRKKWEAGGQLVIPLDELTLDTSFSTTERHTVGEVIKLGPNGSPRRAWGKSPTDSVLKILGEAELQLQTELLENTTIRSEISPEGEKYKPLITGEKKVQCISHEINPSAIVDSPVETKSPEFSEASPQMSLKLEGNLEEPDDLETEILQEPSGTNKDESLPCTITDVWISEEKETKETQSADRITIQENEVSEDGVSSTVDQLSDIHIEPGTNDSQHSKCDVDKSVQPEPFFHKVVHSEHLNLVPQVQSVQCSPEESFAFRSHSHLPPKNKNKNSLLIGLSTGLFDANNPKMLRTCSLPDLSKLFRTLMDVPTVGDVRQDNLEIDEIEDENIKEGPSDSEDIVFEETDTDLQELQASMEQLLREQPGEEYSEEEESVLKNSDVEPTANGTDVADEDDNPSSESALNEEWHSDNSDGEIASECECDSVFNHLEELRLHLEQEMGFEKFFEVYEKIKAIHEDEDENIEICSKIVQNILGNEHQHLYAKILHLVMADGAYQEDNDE
Particulars: at 0.1 µM.

The target of assay [13] is T5, Serine/threonine-protein kinase Nek1 (Homo sapiens). Particulars: at 1 µM.
The target in assay [14] is T6, Serine/threonine-protein kinase Nek2 (Homo sapiens) (UniProt P51955).
T6 sequence (whole entry): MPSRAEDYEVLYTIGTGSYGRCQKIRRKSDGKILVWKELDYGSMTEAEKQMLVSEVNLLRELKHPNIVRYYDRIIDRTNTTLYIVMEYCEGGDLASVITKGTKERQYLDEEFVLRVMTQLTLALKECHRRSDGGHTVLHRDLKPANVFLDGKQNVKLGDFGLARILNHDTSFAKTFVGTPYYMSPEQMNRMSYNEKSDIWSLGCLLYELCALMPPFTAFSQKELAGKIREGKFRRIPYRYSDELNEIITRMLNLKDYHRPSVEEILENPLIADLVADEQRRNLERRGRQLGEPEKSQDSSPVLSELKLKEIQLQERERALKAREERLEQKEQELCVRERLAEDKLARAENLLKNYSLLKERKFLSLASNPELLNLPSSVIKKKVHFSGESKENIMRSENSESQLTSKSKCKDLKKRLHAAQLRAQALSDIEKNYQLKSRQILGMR
The conditions noted are these: at 0.1 µM.

For assay [15], the target named is T6, Serine/threonine-protein kinase Nek2 (Homo sapiens). Particulars: at 1 µM.
The target of assay [16] is Serine/threonine-protein kinase Nek6 (Homo sapiens) (UniProt Q9HC98). The conditions noted are these: at 0.1 µM.
Serine/threonine-protein kinase Nek6 (Homo sapiens), sequence (Q9HC98 whole entry): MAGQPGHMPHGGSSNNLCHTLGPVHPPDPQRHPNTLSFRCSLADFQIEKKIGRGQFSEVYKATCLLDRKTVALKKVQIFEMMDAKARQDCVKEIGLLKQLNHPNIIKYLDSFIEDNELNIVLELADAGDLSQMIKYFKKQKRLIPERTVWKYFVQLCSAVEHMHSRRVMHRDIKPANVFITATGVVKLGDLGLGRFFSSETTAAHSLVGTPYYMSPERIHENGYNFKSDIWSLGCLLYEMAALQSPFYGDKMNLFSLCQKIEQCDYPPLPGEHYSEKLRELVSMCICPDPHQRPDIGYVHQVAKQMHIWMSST
Assay [17] has the same target. The conditions noted are these: at 1 µM.
The target of assay [18] is Serine/threonine-protein kinase Nek7 (Homo sapiens) (UniProt Q8TDX7). The conditions noted are these: at 0.1 µM.
Serine/threonine-protein kinase Nek7 (Homo sapiens), sequence (Q8TDX7 whole entry, looked up): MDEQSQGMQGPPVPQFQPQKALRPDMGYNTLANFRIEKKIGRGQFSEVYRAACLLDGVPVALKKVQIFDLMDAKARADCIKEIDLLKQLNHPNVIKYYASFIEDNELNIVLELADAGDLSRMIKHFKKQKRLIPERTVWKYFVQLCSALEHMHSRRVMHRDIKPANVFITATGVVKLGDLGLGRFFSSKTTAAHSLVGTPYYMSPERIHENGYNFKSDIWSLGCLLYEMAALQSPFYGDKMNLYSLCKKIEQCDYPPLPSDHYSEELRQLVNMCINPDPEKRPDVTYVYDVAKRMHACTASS
Assay [19] shares this target. Particulars: at 1 µM.
Assay [20] deals with T7, Serine/threonine-protein kinase Nek9 (Homo sapiens) (UniProt Q8TD19).
T7 sequence (whole entry): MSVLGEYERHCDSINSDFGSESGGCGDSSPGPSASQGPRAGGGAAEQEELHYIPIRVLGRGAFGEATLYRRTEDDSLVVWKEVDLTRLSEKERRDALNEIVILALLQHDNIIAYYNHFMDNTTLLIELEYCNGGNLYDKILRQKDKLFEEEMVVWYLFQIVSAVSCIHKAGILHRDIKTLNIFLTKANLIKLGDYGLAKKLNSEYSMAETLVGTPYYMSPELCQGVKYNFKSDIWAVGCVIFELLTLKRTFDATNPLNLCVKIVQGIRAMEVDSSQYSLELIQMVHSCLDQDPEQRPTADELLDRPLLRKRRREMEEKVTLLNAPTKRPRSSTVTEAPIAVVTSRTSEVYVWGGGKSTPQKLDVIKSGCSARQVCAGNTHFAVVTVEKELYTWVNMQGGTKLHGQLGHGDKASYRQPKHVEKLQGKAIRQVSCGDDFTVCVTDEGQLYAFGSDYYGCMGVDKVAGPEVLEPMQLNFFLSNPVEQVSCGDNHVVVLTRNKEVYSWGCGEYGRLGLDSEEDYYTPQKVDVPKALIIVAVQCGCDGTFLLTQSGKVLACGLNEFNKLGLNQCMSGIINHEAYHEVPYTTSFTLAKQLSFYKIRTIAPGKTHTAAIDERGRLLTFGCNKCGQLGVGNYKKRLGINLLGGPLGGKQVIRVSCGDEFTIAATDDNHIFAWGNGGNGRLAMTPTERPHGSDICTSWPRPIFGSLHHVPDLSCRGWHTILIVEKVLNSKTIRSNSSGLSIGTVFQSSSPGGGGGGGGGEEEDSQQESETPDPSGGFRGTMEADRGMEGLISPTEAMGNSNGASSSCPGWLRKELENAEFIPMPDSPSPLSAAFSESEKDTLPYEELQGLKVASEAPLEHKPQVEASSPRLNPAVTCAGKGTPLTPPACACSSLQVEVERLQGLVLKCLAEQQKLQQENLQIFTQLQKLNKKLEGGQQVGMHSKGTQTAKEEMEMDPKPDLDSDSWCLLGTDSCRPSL
Particulars: at 0.1 µM.

Sphingosine kinase 1 (Homo sapiens), sequence (Q9NYA1 whole entry): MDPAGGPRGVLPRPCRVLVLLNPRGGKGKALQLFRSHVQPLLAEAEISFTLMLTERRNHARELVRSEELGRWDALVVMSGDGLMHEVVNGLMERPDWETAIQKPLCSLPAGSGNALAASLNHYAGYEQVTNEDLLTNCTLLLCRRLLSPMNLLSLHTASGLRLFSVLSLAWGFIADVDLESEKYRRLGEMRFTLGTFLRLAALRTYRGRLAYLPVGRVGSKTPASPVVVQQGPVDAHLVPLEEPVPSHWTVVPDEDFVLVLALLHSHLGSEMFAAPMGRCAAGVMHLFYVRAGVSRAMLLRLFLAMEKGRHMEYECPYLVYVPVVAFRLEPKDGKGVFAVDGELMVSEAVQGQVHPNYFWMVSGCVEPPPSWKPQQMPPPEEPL

In the case of `CCCN1CCC(c2ccc(Nc3nc(Nc4cc(F)ccc4C(N)=O)c4cc[nH]c4n3)c(OC)c2)CC1`, the inhibition in [1] was -2.44%; in assay [2], 0%; in [3], 0%; in assay [4], 32.4%; in [5] it was 70.3%; in [6], 2.7%. Besides, the inhibition is 18.7% in [7]; 0.13% in [8]; 7.11% in assay [9]; 6.68% in [10]; 5.85% in assay [11]; 4.68% in [12]. Also, the inhibition was 21.6% in assay [13]; 4.85% in assay [14]; 17.6% in assay [15]; 4.35% in [16]; 8.4% in assay [17]; 7.49% in [18]. Further, the values for the inhibition in assay [19] and in assay [20] were 8.87% and 8.38%, respectively.
